Composite z-score and z-score data for six molecules are collected here from PubChem BioAssay.

The source made the active and inactive calls.

Experiment [1] has as its system Plasmodium falciparum Sir2 (PF13_0152, Sir2A). Description: Plasmodium falciparum Sir2A binding compounds – biochemical, small-molecule microarray, 635 nm fluorescence, primary screen (AID 1098).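 Also: score merges spot fluorescence intensity with its signal-to-noise ratio.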 Particulars: fluorescence 635 nm, higher = more signal.
Experiment [2] can be described thus: probe aDKK1 binding to arrayed compounds – biochemical, biotinylated probe, 635/667 nm fluorescence, primary screen (AID 1099).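 Also: score merges 667nm spot fluorescence with signal to noise across triplicate slides.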 Particulars: small-molecule microarray, higher = more signal.
The nature of experiment [3]: probe aCHRDL2 binding to arrayed compounds – biochemical, biotinylated probe, 635/667 nm fluorescence, primary screen (AID 1100). To be noted: small-molecule microarray, higher = more signal.
Experiment [4] can be described thus: change in splice reporter luminescence, either direction, cell-based, HEK293, spliceosome inhibition project, primary screen (AID 1101).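 Also: HEK293 cells carrying a splicing-competent luciferase reporter gene; test concentration not given here.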 Particulars: HEK293 splicing luciferase reporter, 24 h, higher = more signal, called active from +8 up or from −8 down.
Experiment [5] deals with Fibroblast growth factor 10 (Homo sapiens) (UniProt O15520). Description: compounds binding fibroblast growth factor 10 – biochemical, small-molecule microarray, 635 nm fluorescence, primary screen (AID 1102). Particulars: FGF10 binding, fluorescence 635 nm, higher = more signal.
Experiment [6] deals with glycogen synthase kinase-3 (GSK3A per assay name; protocol says GSK3B). The experiment can be described thus: compounds binding glycogen synthase kinase-3 – biochemical, small-molecule microarray, 635 nm fluorescence, GSK3A, primary screen (AID 1103). Also: the record names both GSK3A and GSK3B. To be noted: fluorescence 635 nm, higher = more signal.
In experiment [7] the target is Epidermal growth factor receptor (Homo sapiens) (UniProt P00533). Description: compounds binding epidermal growth factor receptor – biochemical, small-molecule microarray, 635 nm fluorescence, primary screen (AID 1104).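 Also: score merges 667 nm emission intensity with spot signal to noise over triplicate slides.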 Particulars: EGFR binding, higher = more signal.
Experiment [8] has as its target Follistatin-related protein 3 (Homo sapiens) (UniProt O95633). The experiment can be described thus: compounds binding follistatin-related protein 3 – biochemical, small-molecule microarray, 635 nm fluorescence, primary screen (AID 1105).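 Also: score merges emission near 667 nm and signal to noise per printed spot across three slides.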 Particulars: FSTL3 binding, higher = more signal.
Experiment [9] has as its target Dickkopf-related protein 1 (Homo sapiens) (UniProt O94907). The experiment can be described thus: small molecules binding DKK1 protein – biochemical, small-molecule microarray, 635 nm fluorescence scan, primary screen (AID 1106).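 Also: score merges emission near 667 nm with signal to noise over three replicate slides.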 Particulars: higher = more signal.
Experiment [10] has as its system Inhibin beta A chain (activin A). Description: small molecules binding activin A – biochemical, small-molecule microarray, 635 nm fluorescence scan, primary screen (AID 1107).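 Also: mouse activin A protein probed at 4.33 µg/mL on printed slides; score merges bound-protein fluorescence near 667 nm with spot signal-to-noise.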 To be noted: INHBA, higher = more signal.
For experiment [11], the system named is Human papillomavirus type 1a protein E7 (residues 44-93). The experiment can be described thus: small molecules binding HPV E7 44-93 – biochemical, small-molecule microarray, residues 44-93, 635 nm fluorescence, primary screen (AID 1108).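 Also: E7 fragment applied at 1 µg/mL in TBST for 1 h at 4 C; score combines spot fluorescence with its signal to noise ratio.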 To be noted: fluorescence 635 nm, higher = more signal.
Experiment [12] is described as follows: hepatitis C replication reporter changes, two-sided – Huh7 cells, luciferase reporter, HCV replication inhibitor project, primary screen (AID 1109).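 Also: huh7 hepatoma cells harbouring a luciferase neomycin HCV replicon reporter; luciferase luminescence as measure of HCV replicon replication; test concentration not given here.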 Particulars: Huh7 HCV replicon luciferase reporter, 48 h; higher = more signal.
In experiment [13] the target is Left-right determination factor 2 (Homo sapiens) (UniProt O00292). Description: small molecules binding LEFTY2 protein – biochemical, small-molecule microarray, 635 nm fluorescence scan, primary screen (AID 1110). To be noted: higher = more signal.
Experiment [14] deals with Calmodulin-1 (Homo sapiens) (UniProt P0DP23). The experiment can be described thus: small molecules binding calmodulin-1 with EGTA – biochemical, small-molecule microarray, Cy5-labelled CALM1, profiling panel (AID 1111).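 Also: labelled calmodulin applied in Tris saline Tween buffer holding calcium plus EGTA and DTT.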 To be noted: Cy5-CALM1 binding fluorescence, higher = more signal.
Experiment [15] has the same target. The experiment can be described thus: small molecules binding Ca-loaded calmodulin-1 – biochemical, small-molecule microarray, Cy5-labelled CALM1, plus calcium, artefact control for SMM control-protein annotation, profiling panel (AID 1112).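 Also: score merges spot fluorescence with signal to noise from triplicate slides.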 Particulars: Cy5-CALM1 binding fluorescence, higher = more signal.
Experiment [16] can be described thus: probe aWnt5a binding to arrayed compounds – biochemical, biotinylated probe, 635/667 nm fluorescence, primary screen (AID 1113).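 Also: score merges 667 nm fluorescence intensity with signal-to-noise per printed feature.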 Particulars: small-molecule microarray, higher = more signal.
Experiment [17] in a line: probe aShh binding to arrayed compounds – biochemical, biotinylated probe, 635/667 nm fluorescence, primary screen (AID 1114).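 Also: probe is biotin-labelled aShh protein from a stem cell growth factor screen; measures binding of labelled protein to compounds printed on the slide; score merges feature fluorescence at 667 nm with signal-to-noise.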 Particulars: small-molecule microarray, higher = more signal.
The nature of experiment [18]: probe aNog binding to arrayed compounds – biochemical, biotinylated probe, 635/667 nm fluorescence, primary screen (AID 1115).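 Also: probe is biotinylated aNog protein used at 0.15 µg/mL for 1 h at 4 C; z-score combines 667 nm fluorescence of each spot with its signal to noise.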 Particulars: small-molecule microarray, higher = more signal.
In experiment [19] the target is Torsin-1A-interacting protein 1 (Homo sapiens) (UniProt Q5JTV8). Description: compound microarray binding of lysate hLAP1 – cell lysate, small-molecule microarray, COS7 lysate, 635/667 nm fluorescence, primary screen (AID 1116). Particulars: 635 nm fluorescence, higher = more signal.
Experiment [20] addresses Alpha-bungarotoxin (Bungarus multicinctus) (UniProt P60615). The experiment can be described thus: compounds binding labelled alpha-BTX control protein – biochemical, small-molecule microarray, Alexa647 label, 635/667 nm fluorescence, artefact control for SMM control protein annotation, profiling panel (AID 1117). To be noted: alpha-BTX-A647 binding fluorescence, higher = more signal.

Chain of Dickkopf-related protein 1 (Homo sapiens) (O94907 whole entry, looked up): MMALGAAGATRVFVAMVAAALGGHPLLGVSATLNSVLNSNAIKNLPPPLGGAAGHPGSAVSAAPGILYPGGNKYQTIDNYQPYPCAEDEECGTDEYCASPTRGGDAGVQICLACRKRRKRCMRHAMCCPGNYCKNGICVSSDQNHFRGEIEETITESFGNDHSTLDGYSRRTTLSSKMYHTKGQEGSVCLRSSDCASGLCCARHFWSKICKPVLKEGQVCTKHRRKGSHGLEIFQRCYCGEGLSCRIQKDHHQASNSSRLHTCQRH
Chain of Epidermal growth factor receptor (Homo sapiens) (P00533 whole entry, looked up): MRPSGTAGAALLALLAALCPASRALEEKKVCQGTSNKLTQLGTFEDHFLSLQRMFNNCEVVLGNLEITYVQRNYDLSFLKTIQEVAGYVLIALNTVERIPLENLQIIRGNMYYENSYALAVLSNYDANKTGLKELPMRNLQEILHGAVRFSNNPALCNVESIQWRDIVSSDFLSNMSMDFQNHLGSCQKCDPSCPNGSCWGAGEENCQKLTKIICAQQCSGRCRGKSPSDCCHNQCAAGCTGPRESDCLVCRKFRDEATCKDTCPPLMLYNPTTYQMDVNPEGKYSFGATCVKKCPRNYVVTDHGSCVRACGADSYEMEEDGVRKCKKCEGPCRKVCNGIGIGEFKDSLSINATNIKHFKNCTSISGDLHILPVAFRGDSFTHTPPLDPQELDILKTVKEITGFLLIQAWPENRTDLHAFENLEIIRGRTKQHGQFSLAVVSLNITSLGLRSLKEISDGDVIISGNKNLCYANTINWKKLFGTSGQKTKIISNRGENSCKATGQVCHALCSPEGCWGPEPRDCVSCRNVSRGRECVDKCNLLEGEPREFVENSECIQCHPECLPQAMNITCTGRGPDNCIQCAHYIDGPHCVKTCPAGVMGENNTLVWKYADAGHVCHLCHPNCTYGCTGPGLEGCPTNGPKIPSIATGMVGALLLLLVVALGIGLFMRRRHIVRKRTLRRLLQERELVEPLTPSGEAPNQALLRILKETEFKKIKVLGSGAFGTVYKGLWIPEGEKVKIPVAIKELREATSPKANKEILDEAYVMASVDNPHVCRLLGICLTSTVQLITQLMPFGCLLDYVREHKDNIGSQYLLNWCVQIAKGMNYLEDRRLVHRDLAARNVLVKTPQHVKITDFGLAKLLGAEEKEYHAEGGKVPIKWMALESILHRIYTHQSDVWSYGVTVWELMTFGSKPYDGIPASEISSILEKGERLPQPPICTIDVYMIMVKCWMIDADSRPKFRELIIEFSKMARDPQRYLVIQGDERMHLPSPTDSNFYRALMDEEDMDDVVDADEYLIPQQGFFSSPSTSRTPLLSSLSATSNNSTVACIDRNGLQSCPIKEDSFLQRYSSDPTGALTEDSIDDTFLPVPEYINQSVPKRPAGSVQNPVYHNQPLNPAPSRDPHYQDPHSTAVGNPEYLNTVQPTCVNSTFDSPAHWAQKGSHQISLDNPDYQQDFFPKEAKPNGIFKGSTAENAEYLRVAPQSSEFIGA
Chain of Follistatin-related protein 3 (Homo sapiens) (O95633 whole entry, looked up): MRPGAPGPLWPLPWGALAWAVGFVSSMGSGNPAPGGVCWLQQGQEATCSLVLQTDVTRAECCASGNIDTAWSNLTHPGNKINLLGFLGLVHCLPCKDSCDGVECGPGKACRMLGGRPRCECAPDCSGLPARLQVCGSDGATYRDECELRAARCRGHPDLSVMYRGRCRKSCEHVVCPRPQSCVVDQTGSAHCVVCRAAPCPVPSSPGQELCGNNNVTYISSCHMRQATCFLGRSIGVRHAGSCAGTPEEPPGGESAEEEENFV
Chain of Left-right determination factor 2 (Homo sapiens) (O00292 whole entry, looked up): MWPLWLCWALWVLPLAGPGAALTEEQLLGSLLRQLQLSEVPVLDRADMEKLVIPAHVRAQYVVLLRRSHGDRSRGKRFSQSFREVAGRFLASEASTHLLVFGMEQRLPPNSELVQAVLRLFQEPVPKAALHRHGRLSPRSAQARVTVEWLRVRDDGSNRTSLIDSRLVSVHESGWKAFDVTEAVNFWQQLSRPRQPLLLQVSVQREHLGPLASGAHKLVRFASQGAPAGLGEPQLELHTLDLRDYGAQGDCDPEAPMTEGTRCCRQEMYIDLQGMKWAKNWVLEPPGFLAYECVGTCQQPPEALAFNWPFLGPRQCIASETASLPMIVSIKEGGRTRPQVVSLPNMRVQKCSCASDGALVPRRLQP
Chain of Fibroblast growth factor 10 (Homo sapiens) (O15520 whole entry, looked up): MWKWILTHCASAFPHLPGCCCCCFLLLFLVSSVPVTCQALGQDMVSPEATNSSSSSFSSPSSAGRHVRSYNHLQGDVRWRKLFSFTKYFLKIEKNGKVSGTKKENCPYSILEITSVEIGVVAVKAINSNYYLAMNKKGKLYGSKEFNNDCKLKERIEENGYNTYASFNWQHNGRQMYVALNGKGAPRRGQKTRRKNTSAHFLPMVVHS
Chain of Torsin-1A-interacting protein 1 (Homo sapiens) (Q5JTV8 whole entry, looked up): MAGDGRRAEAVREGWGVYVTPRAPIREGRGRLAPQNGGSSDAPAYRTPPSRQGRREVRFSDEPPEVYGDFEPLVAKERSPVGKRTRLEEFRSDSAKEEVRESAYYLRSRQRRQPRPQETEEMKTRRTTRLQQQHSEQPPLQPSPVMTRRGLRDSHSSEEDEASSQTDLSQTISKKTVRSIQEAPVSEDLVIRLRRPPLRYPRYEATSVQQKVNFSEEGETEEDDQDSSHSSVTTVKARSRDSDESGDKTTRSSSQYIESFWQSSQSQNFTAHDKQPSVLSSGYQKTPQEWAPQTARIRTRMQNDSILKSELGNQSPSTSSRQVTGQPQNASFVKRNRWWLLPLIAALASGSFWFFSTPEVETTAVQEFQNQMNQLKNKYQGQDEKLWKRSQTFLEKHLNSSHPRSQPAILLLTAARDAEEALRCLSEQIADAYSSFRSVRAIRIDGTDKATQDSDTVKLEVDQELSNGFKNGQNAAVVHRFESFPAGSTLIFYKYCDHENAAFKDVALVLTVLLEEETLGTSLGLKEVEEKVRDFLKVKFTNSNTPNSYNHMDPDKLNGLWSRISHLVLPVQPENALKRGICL
Chain of Alpha-bungarotoxin (Bungarus multicinctus) (P60615 whole entry, looked up): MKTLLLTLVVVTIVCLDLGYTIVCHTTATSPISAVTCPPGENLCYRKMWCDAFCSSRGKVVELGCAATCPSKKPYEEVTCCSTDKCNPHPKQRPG

Turning to `O=C1C2C=CC(C(O)c3ccco3)N(Nc3ccccc3)C2C(=O)N1c1ccccc1` (stereo not given), the composite z-score is 0.576 in [1]; 0.144 in [2]; 0.878 in [3]; -0.322 in [5]; -0.678 in [6]; -0.616 in [7]. Moreover, the composite z-score was -0.713 in experiment [8]; -0.555 in [9]; 0.781 in experiment [10]; -0.335 in experiment [11]; -0.756 in [13]; -0.136 in experiment [14]. Further, the composite z-score in [15] is 0.245; in experiment [16], -0.006; in [17] it was 0.0121; in [18] it was 0.181; in experiment [19], -0.479; in [20], -0.0188. Further, the results for the z-score in experiment [4] and in [12] were 0.14 (inactive) and 0.305, respectively.
`C=C(CCCC)C(=O)CC[C@@H](OC(=O)c1cccnc1)c1ccc(OCCO)cc1`: the composite z-score in experiment [1] was 1.25; in experiment [2], -0.191; in experiment [3], -0.266; in experiment [5] it was 1.67; in experiment [6], 0.704; in experiment [7], 0.298. The composite z-score was 1.39 in [8]; 0.714 in experiment [9]; 0.982 in [10]; 0.849 in experiment [11]; 0.249 in experiment [13]; -0.588 in experiment [14]. Moreover, the composite z-score in experiment [15] was -0.684; in experiment [16] it was -0.0161; in experiment [17], -0.243; in [18] it was -0.374; in experiment [19], 0.903; in [20], 0.172. The z-score is 2.51 (inactive) in experiment [4] and -2.35 in [12].
As to `O=C1O[C@H](c2ccccc2)[C@H](c2ccccc2)N2[C@H]1[C@@H](C(=O)Nc1nc3ccccc3s1)[C@]1(C(=O)Nc3ccc(C#CC4=CCCCC4)cc31)[C@H]2c1ccc(O)cc1`, the composite z-score was 1.52 in experiment [1]; -0.0399 in experiment [2]; 0.115 in [3]; 0.588 in [5]; 1.22 in experiment [6]; 0.308 in experiment [7]. The composite z-score worked out at 0.842 in experiment [8]; 0.188 in experiment [9]; 0.533 in experiment [10]; 1.38 in experiment [11]; 0.0561 in [13]; 1.18 in experiment [14]. In addition, the composite z-score in experiment [15] was 0.366; in experiment [16], -0.0203; in [17], 0.0465; in [18] it was 0.178; in experiment [19], 1.17; in experiment [20], 1.4. Besides, the results for the z-score in experiment [4] and in experiment [12] were -1.31 (inactive) and -0.832, respectively.
For the molecule `COCCOC(=O)N1C(=O)[C@@]2(c3cc(C#CCCO)ccc31)[C@H](C(N)=O)[C@H]1C(=O)O[C@H](c3ccccc3)[C@H](c3ccccc3)N1[C@@H]2c1ccc(OCCO)cc1`, the composite z-score in experiment [1] amounted to 1.44; in experiment [2], 0.209; in [3], 0.415; in [5], 1.25; in experiment [6], 1.23; in experiment [7], 0.808. The composite z-score in [8] was found to be 1.14; in experiment [9], 0.616; in experiment [10], 0.914; in experiment [11], 1.28; in experiment [13] it was 0.957; in experiment [14], 1.1. Besides, the composite z-score was -0.351 in experiment [15]; -0.0303 in experiment [16]; 0.0253 in [17]; -0.371 in experiment [18]; 1.46 in [19]; 0.787 in experiment [20]. In addition, the z-score was 0.475 (inactive) in experiment [4] and -1.14 in [12].
In the case of `C=CCN1C(=O)[C@]2(O[C@H](CCO)[C@@H]([Si](C)(C)c3ccc(OC)cc3)[C@@H]2C)c2cc(N3C(=O)COc4ccccc43)ccc21`, the composite z-score is 0.529 in experiment [1]; -0.113 in experiment [2]; 0.33 in [3]; 0.74 in experiment [5]; 0.195 in experiment [6]; 0.0364 in experiment [7]. Also, the composite z-score was 0.4 in experiment [8]; -0.207 in experiment [9]; 0.378 in experiment [10]; 1.32 in experiment [11]; 0.181 in [13]; 0.966 in [14]. Further, the composite z-score in [15] was 0.325; in [16], -0.0134; in experiment [17], -0.0858; in [18], 0.0599; in experiment [19], -0.0988; in [20], 0.429. Further, the figures for the z-score in experiment [4] and in [12] were -3.03 (inactive) and -5.2, respectively.
Consider `CC(C)=CCCC(C)=CC(O)C1C=CC2C(=O)N(c3ccccc3)C(=O)C2N1Nc1ccccc1F` (stereo not given), for which the composite z-score stood at 1.33 in experiment [1]; 0.0643 in experiment [2]; 0.0744 in experiment [3]; 0.85 in [5]; 0.403 in [6]; 0.329 in [7]. Also, the composite z-score in experiment [8] was 0.587; in experiment [9], -0.0093; in [10], 0.418; in experiment [11], 0.961; in experiment [13], -0.0742; in experiment [14] it was 1.67. Further, the composite z-score in experiment [15] is -0.132; in experiment [16], -0.171; in experiment [17], -0.414; in experiment [18] it was -0.196; in experiment [19] it was 2.19; in experiment [20], 0.529. The values for the z-score in experiment [4] and in experiment [12] were -0.652 (inactive) and -1.43, respectively.
